The text below walks through data of PubChem BioAssay (Tox21).

Values joined by “and” are separate entries in the source; they are usually repeats but may differ in a detail not shown here. Identical values can stand only once. Records with an inconclusive call do not appear. A structure can be active in one record and inactive in another. Active and inactive are the calls of the source. Unless noted, calls follow the shape of the dose curve; as a rule, active = well fitted curve in the direction sought with a large enough effect in the repeat runs; inconclusive = weak or mixed curves; inactive = no such curve, though single readings can be large; an effect the other way counts as inactive or inconclusive.

A short description of assay [1]: qHTS assay to test for compound auto fluorescence at 535 nm (green) in HEK293 cells (AID 720680).
Assay [2] in a line: qHTS assay to test for compound auto fluorescence at 460 nm (blue) in HEK293 cell free culture (AID 720681). Summed up:
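Test compounds were pinned into cell-free culture medium (DMEM with 10% FBS) and fluorescence was read directly at Ex/Em 405/460 nm. Signals were expressed as fluorescence equivalents of triamterene, with DMSO vehicle as control.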

Assay [3] is described as follows: qHTS assay to test for compound auto fluorescence at 535 nm (green) in HEK293 cell free culture (AID 720682). Summed up:
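No cells present: wells hold DMEM supplemented with 10% FBS, into which compound or vehicle is pinned. Green emission is then recorded (485 nm excitation, 535 nm emission) and scaled to fluorescein.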
Background: In qHTS, concentration-response curves come from the screen itself.

The nature of assay [4]: qHTS assay to test for compound auto fluorescence at 590 nm (red) in HEK293 cell free culture (AID 720683). Summed up: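 Tox21 10K library compounds were pinned into cell-free DMEM with 10% FBS and fluorescence was read at excitation 540 nm. Activity is expressed as Rose Bengal sodium equivalency.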
Assay [5] in a line: qHTS assay to test for compound auto fluorescence at 590 nm (red) in HepG2 cell free culture (AID 720684). Summed up:
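Readout: intrinsic compound fluorescence at 590 nm emission after 540 nm excitation, scaled to Rose Bengal sodium. Matrix was cell-free MEM with 10% FBS; DMSO vehicle wells served as control.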

Assay [6] can be described thus: qHTS assay to test for compound auto fluorescence at 535 nm (green) in HepG2 cell free culture (AID 720686).
Assay [7] in a line: qHTS assay to test for compound auto fluorescence at 460 nm (blue) in HepG2 cells (AID 720687). Summed up:
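Cells (2,000/well in MEM with 10% FBS) attached overnight at 37 C, then were exposed to compound or DMSO for 1 hr at 37 C, 5% CO2. Fluorescence read at Ex/Em 405/460 nm, expressed as triamterene-equivalent signal.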

In assay [8] the target is Glucocorticoid receptor (Homo sapiens) (UniProt P04150). Nature of the assay: qHTS assay to identify small molecule agonists of the glucocorticoid receptor (GR) signaling pathway (AID 720691; active = well fitted activation curve with a large enough effect in the signal ratio in the repeat runs, not every such curve was filed as active; the % refers to the signal ratio). To be noted: GR-bla HeLa, beta-lactamase reporter ratio, 18 h; activation: at 62.4 µM (top of the series) unless noted. Summed up: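 Steps: seed GR-bla HeLa cells, incubate 4 h at 37 C/5% CO2; pin-transfer DMSO-dissolved compounds; incubate 18 h at 37 C; add LiveBLAzer B/G FRET substrate; after 2 h at room temperature, measure fluorescence.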
Sequence of Glucocorticoid receptor (Homo sapiens) (P04150 whole entry, looked up): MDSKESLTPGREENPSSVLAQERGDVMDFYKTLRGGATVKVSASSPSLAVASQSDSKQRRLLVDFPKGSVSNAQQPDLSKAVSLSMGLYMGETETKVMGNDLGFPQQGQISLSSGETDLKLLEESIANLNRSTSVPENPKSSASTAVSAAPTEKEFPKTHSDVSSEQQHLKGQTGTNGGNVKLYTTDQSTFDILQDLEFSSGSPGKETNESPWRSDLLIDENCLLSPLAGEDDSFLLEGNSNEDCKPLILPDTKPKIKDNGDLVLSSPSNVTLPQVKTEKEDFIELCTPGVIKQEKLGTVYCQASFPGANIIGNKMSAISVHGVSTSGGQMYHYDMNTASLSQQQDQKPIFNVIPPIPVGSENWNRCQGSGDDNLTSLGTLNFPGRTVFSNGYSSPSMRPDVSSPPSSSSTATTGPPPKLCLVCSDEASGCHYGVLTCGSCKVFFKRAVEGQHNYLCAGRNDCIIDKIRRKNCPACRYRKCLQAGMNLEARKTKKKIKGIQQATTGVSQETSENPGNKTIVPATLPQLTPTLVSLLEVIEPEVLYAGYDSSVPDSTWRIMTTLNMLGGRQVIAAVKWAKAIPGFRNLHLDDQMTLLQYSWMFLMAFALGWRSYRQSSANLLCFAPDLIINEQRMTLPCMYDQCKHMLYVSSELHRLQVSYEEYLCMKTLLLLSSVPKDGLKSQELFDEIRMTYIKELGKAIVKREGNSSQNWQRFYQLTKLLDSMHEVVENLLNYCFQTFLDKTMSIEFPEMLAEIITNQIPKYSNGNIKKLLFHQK

The target is the same in assay [9]. The experiment in a line: qHTS assay to identify small molecule antagonists of the glucocorticoid receptor (GR) signaling pathway (AID 720692; active = well fitted inhibition curve with a large enough effect in the signal ratio in the repeat runs, not every such curve was filed as active; the % refers to the signal ratio). Summed up:
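Antagonism was scored as loss of dexamethasone-driven (5 nM final) reporter signal in HeLa cells bearing a glucocorticoid response element–beta-lactamase construct, after 18 h compound exposure at 37 C and 2 h FRET substrate loading.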

Assay [10] can be described thus: qHTS assay for identifying genotoxic compounds that show differential cytotoxicity against isogenic chicken DT40 cell lines with known DNA damage response pathways - wild type cell line (AID 743012). Also: nearly all actives have a fitted effect of over 60% in size. Also: potency is read from the fitted curve at half-maximal effect. Summed up:
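Cytotoxicity in repair-proficient parental chicken DT40 cells serves as the comparator for Rad54/Ku70- and Rev3-deficient lines. Cells were exposed to compounds for 40 h at 37 C/5% CO2, and ATP-based luminescence (CellTiter-Glo) measured viability.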

Assay [11] can be described thus: qHTS assay for identifying genotoxic compounds that show differential cytotoxicity against isogenic chicken DT40 cell lines with known DNA damage response pathways - Rev3 mutant cell line (AID 743014). Also: nearly all actives have a fitted effect of over 55% in size. Also: potency is read from the fitted curve at half-maximal effect.
Assay [12] is described as follows: qHTS assay for identifying genotoxic compounds that show differential cytotoxicity against isogenic chicken DT40 cell lines with known DNA damage response pathways - Rad54/Ku70 mutant cell line (AID 743015). Also: nearly all actives have a fitted effect of over 60% in size. Also: potency is read from the fitted curve at half-maximal effect.
Assay [13] is described as follows: qHTS assay to identify small molecule antagonists of the androgen receptor (AR) signaling pathway - cell viability counter screen (AID 743033; also: nearly all actives have a fitted effect of over 45% in size).
Assay [14] is described as follows: qHTS assay to identify small molecule antagonists of the androgen receptor (AR) signaling pathway using the MDA cell line - cell viability counter screen (AID 743041; also: nearly all actives have a fitted effect of over 45% in size; also: potency is read from the fitted curve at half-maximal effect). Summed up:
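qHTS viability read-out; MDA-kb2 AR-luc; R1881-stimulated; 16 h exposure at 37C, 0% CO2; CellTiter-Fluor, 30 min; fluorescence intensity.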

The nature of assay [15]: qHTS assay to test for compound auto fluorescence at 460 nm (blue) in HepG2 cell free culture (AID 720685). Summed up: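 Cell-free plates of MEM plus 10% FBS received 23 nL compound or DMSO vehicle; blue-channel (405/460 nm) intensity scored against triamterene as reference fluorophore.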
Assay [16] can be described thus: qHTS assay to identify small molecule antagonists of the glucocorticoid receptor (GR) signaling pathway - cell viability counter screen (AID 720693). Also: nearly all actives have a fitted effect of over 55% in size.
The target of assay [17] is Androgen receptor (Homo sapiens) (UniProt P10275). The experiment in a line: qHTS assay to identify small molecule antagonists of the androgen receptor (AR) signaling pathway (AID 743035; active = well fitted inhibition curve with a large enough effect in the signal ratio in the repeat runs, not every such curve was filed as active; the % refers to the signal ratio). Summed up:
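Steps: seed AR-UAS-bla GripTite HEK293 cells, incubate 4 h at 37C; pin in test compound, then add agonist R1881; incubate 16 h at 37C; add LiveBLAzer B/G FRET substrate, 2 h at room temperature; read fluorescence.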

For assay [18] the target is unchanged. Nature of the assay: qHTS assay to identify small molecule agonists of the androgen receptor (AR) signaling pathway (AID 743036; active = well fitted activation curve with a large enough effect in the signal ratio in the repeat runs, with a control signal flat, not every such curve was filed as active; the % refers to the signal ratio). Summed up: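 Quantitative HTS of the Tox21 10K library in HEK293 cells bearing a stably integrated UAS-controlled beta-lactamase reporter. Compound exposure lasted 16 h at 37C. Reporter activity was detected by FRET substrate fluorescence after 2 h at room temperature.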

For assay [19] the target is unchanged. The experiment in a line: qHTS assay to identify small molecule agonists of the androgen receptor (AR) signaling pathway using the MDA cell line (AID 743040; also: nearly all actives have a fitted effect of over 20% in size). Summed up: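 Agonist activity is measured as luciferase luminescence in human MDA-kb2 cells whose MMTV reporter responds to both AR and GR. Compounds in DMSO incubate 16 h at 37C, 0% CO2, and ONE-Glo is read after 30 min.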

Assay [20] shares this target. Nature of the assay: qHTS assay to identify small molecule antagonists of the androgen receptor (AR) signaling pathway using the MDA cell line (AID 743042; also: nearly all actives have a fitted effect of over 55% in size). Summed up:
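MDA-kb2 cells (human breast carcinoma, stably carrying an MMTV-luciferase reporter responsive to AR and GR) were plated at 3,000 cells/well and preincubated 5 hr at 37C, then given compound plus R1881 agonist for 16 h. ONE-Glo luminescence was read.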

Sequence of Androgen receptor (Homo sapiens) (P10275 whole entry, looked up): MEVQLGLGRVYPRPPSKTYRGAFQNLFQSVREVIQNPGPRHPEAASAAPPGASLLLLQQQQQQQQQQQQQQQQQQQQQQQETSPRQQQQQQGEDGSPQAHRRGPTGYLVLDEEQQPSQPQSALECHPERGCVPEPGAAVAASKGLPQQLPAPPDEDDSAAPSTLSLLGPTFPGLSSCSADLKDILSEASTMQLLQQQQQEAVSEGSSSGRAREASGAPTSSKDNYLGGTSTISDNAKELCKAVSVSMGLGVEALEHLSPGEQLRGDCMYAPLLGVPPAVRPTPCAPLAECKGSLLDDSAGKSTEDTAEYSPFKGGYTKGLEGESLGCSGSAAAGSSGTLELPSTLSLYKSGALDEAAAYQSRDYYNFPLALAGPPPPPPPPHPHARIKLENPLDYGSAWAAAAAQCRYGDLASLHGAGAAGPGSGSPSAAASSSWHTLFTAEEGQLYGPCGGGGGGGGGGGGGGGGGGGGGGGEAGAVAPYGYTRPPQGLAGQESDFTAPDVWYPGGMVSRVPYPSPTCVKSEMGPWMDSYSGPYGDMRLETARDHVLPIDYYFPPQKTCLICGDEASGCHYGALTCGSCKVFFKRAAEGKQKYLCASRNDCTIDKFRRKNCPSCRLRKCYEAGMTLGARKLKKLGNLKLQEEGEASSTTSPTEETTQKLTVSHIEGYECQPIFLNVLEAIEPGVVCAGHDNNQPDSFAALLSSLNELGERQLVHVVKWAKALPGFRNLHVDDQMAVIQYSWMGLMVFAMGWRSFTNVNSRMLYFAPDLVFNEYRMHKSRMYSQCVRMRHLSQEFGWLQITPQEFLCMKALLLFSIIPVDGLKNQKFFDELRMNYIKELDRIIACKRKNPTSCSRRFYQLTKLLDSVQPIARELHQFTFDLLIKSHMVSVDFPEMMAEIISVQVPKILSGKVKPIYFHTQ

Turning to `CC1=C(CC(=O)O)c2cc(F)ccc2/C1=C\c1ccc(S(C)=O)cc1` (stereo unspecified), the result in assay [1], in assay [3], in assay [4], in assay [5], in assay [6] and in assay [7] was inactive. In addition, the Potency entry in assay [2], in assay [8], in assay [9], in [13] and in assay [14] was “inactive” in each case. Besides, the Potency entry in [10] is “inactive and 68.6 µM (active)”; in assay [11], 6.86 µM (active); in assay [12], “inactive and 24.3 µM (active)”.
Consider `CCCCC(CC)C(=O)OCCOCCOCCOC(=O)C(CC)CCCC` (stereo unspecified), for which the outcome in [1], in [4], in assay [5], in assay [6], in assay [7] and in assay [17] was inactive. Besides, the molecule was classed as inactive in [18], in assay [19] and in assay [20]. Besides, the Potency entry in assay [2], in [15], in assay [8], in assay [9], in assay [16] and in assay [12] was “inactive” each time. Further, the Potency result in [13] and in assay [14] was “inactive” each time. Moreover, the Potency was 21.7 µM (active) in [10]; “inactive and 19.3 µM (active)” in assay [11].
Regarding `O=[N+]([O-])C(CO)(CO)CO`, the outcome in assay [1], in assay [3], in assay [4], in [5], in assay [6] and in assay [7] was inactive. The Potency entry in assay [2], in assay [15], in assay [11], in assay [13] and in [14] was “inactive” in each case. Moreover, the Potency entry was “inactive and 68.6 µM (active)” in assay [10]; “inactive and 68.6 µM (active)” in assay [12].
On to `c1ccc2[nH]cnc2c1`, for which the molecule was classed as inactive in [1], in assay [3], in [4], in assay [5], in assay [6] and in [7]. In addition, the Potency result in assay [2], in assay [16], in assay [10], in [11], in assay [13] and in assay [14] was “inactive” throughout.
Take `CCC(C)C=O` (stereo unspecified): the outcome in assay [1], in [3], in [4], in assay [5], in assay [6] and in [7] was inactive. The Potency entry in assay [2], in assay [15], in assay [16], in assay [10], in [11] and in [13] was “inactive” throughout. In assay [14], the Potency result is “inactive”.
For `Oc1ccc2ccccc2c1N=Nc1ccccc1`, the molecule was classed as inactive in assay [1], in [3], in [4], in [5], in assay [6] and in assay [7]. Besides, the Potency result in assay [2], in assay [16], in [10], in [11], in assay [12] and in assay [13] was “inactive” throughout. Further, in [14], the Potency entry was “inactive”.
As for `Nc1c(S(=O)(=O)O)cc(Br)c2c1C(=O)c1ccccc1C2=O`, the molecule was called inactive in assay [1], in assay [3], in assay [4], in assay [5], in assay [6] and in [7]. For the same molecule, the Potency result in assay [2], in assay [16], in assay [10], in assay [11] and in [13] was “inactive” each time. For the same molecule, in [14], the Potency was 30.6 µM (active).
Take `O=c1c(-c2ccc(O)cc2)coc2cc(O)ccc12`: the outcome in assay [1], in assay [3], in assay [4], in assay [5], in [6] and in assay [7] was inactive. Also, the result in [19] and in [20] was inactive. In addition, the Potency result in [2], in [8], in assay [11], in assay [13] and in [14] was “inactive” in each case.
Turning to `CC1=C(/C=C/C(C)=C/C=C/C(C)=C/CO)C(C)(C)CCC1`, the outcome in assay [1], in assay [3], in assay [4], in assay [5], in assay [6] and in assay [7] was inactive. For the same molecule, the Potency entry in assay [2], in [15], in assay [13] and in assay [14] was “inactive” in each case. The Potency in [10] is 28.8 µM (active); in [11], 55.1 µM (active) and 36.2 µM (active).
